# Source: PubChem BioAssay (NCI)
# About 83,000 compounds went through this panel and 20% of them were active in at least one assay; those are over-represented in the sample as a whole.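 For each line, cells grew in 96-well plates with the test compound present at a single concentration for 48 hours.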 Activity calls are given as the source filed them.
# Test system: HCT-15 colon
# Assay: NCI-60 one-dose screen, 48 h (100 = growth as untreated, 0 = no growth, -100 = all killed)
# Details: 10 µM unless noted
# Method: Growth inhibition of the HCT-15 human tumor cell line is measured as a screen for anti-cancer activity. Cells are grown in 96 well plates and exposed to the test compound for 48 hours. Compounds are tested at a single concentration, which is 10^-5 M for most compounds. The reported endpoint is percent growth (GI% or GIPRCNT), where numbers from 0 - 100% represent growth inhibition, and numbers from -100% - 0 represent cell death. For example, a value of 40 represents 60% growth inhibition. A value of 0 means no net growth occurred over the course of the experiment. A value of -40 indicates 40% of cells at the beginning of the experiment died by the end of the experiment. A value of -100 means all cells are dead at the end of the experiment.
# NCI-60 Human Tumor Cell Lines Screen was performed using the standard one-dose NCI protocol, which is described in more detail at https://dtp.cancer.gov/discovery_development/nci-60/default.htm.
# Compounds with GIPRCNT values below 10 were considered active. Activity score was based on GIPRCNT using the following formula: […]
# Score is 0 for GIPRCNT values of 100 or above, 50 for GIPRCNT values of 0, and 100 for GIPRCNT values of -100.
row,SMILES,growth
1,O=S(=O)(c1ccc(N/N=C\c2ccccc2Cl)cc1)c1ccc(N/N=C/c2ccccc2Cl)cc1,73.7% (inactive)
2,CCOC(=O)c1sc2nc(-c3cc(OC)c(OC)c(OC)c3)nc(N3CCOCC3)c2c1C,29.1% (inactive)
3,CCN(CCNc1ccc(C)c2sc3cc(Cl)ccc3c(=O)c12)CC(C)O (stereo not given),-42.8% (active)
4,COc1ccc(OC)c([N+](=O)[O-])c1C(=O)CNC(C)=O,95.8% (inactive)
5,O=C(O)c1ccccc1C(F)(F)F,104% (inactive)
6,C[n+]1cccc(NC(=O)c2ccc3ccc4ccc(C(=O)Nc5ccc[n+](C)c5)nc4c3n2)c1,61.2% (inactive)
7,Cc1cnc(N)nc1OCCNC(=O)c1cccc(-c2ccc(S(=O)(=O)Nc3ccc4c(c3)N(C(=O)C3CC3)CCC4)cc2)c1,96.4% (inactive)
8,C=CCCCCOc1ccccc1-c1cnc(OCCCCC=C)n1C,52.2% (inactive)
9,Cc1cc(NN=C(c2ccc(O)cc2)c2ccc(O)cc2)c([N+](=O)[O-])cc1[N+](=O)[O-],46.3% (inactive)
10,COc1ccc(-c2cc(-c3ccc(OC)c(OC)c3)nc(SCCCCCC(=O)NO)n2)cc1,96.5% (inactive)
11,COc1ccc(/C=C(/C2=NCCN2)n2ccc3ccccc32)cc1,95.7% (inactive)
12,CC1(C)CC[C@]2(C(N)=O)CC[C@]3(C)C(=CC[C@@H]4[C@@]5(C)C/C(=C/c6ccncc6)C(=O)C(C)(C)[C@@H]5CC[C@]43C)[C@@H]2C1,-49.7% [100 µM] (active)
13,O=C1CC(c2ccccc2)Cc2nc3ccc(Cl)cc3cc21 (stereo not given),13.9% (inactive)
14,NNC(=O)c1ccc(C(=O)NN)cc1,112% (inactive)
15,CNC(=O)c1cc(Oc2ccc3nc(NC(=O)c4ccc5ncccc5c4)sc3c2)ccn1,91.1% (inactive)
16,Cc1cc2c(C(C)C)c(O)c(O)c(C=NCc3ccoc3)c2c(O)c1-c1c(C)cc2c(C(C)C)c(O)c(O)c(C=NCc3ccco3)c2c1O,19.5% (inactive)
17,COc1ccc(N(c2nc(-c3ccc([N+](=O)[O-])cc3)cs2)C(C)C)cc1,88% (inactive)
18,COc1ncc(-c2ccc3nccc(C#CCCCCC(=O)O)c3c2)cc1NS(=O)(=O)c1ccc(F)cc1F,27.7% (inactive)
19,COc1ncc(-c2ccc3nccc(C#CCCCCC(=O)NO)c3c2)cc1NS(=O)(=O)c1ccc(F)cc1F,24.9% (inactive)
20,C#CCOc1ccc(C2=NN(CC3CC3)C3N=C(Cl)c4ncn(CC5CC5)c4N23)cc1OCC#C (stereo not given),69.5% (inactive)

row,SMILES,growth
1,CCOC(=O)n1cc(C2=C(c3ccc(OC)c(OC)c3)COC2=O)c2ccccc21,7.9% (active)
2,FC(F)(F)c1ccc2c(c1)Sc1ccccc1N2,92.2% (inactive)
3,COc1ccc2[nH]c(C(=O)N3CCN(C(=O)OCc4ccc5c(Br)cc(Br)c(O)c5n4)CC3)cc2c1,-72.2% (active)
4,O=c1cc(-c2ccccc2)oc2cc(OCc3cn(Cc4ccc(F)cc4)nn3)cc(O)c12,94.4% [100 µM] (inactive)
5,CC(C)[C@H]1COC(=O)N1[C@@H]1C(=O)N([C@@H](CCC(=O)N2CCN(C3CCCC3)CC2)C(=O)N[C@@H]2CCCc3ccccc32)[C@@H]1/C=C/c1cccc(Cl)c1,34.1% (inactive)
6,O=C1/C(=C/c2ccc(OCc3ccccc3)cc2)Oc2cc(OCCN3CCCCC3)ccc21,14% (inactive)
7,COC(=O)[C@]1(C)CC[C@]2(C)CC[C@]3(C)C(=CC(=O)[C@@H]4[C@@]5(C)CCC(=O)NC(C)(C)[C@@H]5CC[C@]43C)[C@@H]2C1,-19.6% [100 µM] (active)
8,Cc1ccc(S(=O)(=O)Oc2ccc([N+](=O)[O-])cc2[N+](=O)[O-])cc1,19% (inactive)
9,N#Cc1ccc(-c2ccc(COc3ccc(CC4SC(=O)NC4=O)cc3)cc2)cc1 (stereo not given),63.6% (inactive)
10,CC1(C)CC[C@]2(C(=O)O)CC[C@]3(C)[C@H](CC[C@@H]4[C@@]5(C)CCC(=O)C(C)(C)[C@@H]5CC[C@]43C)[C@H]2[C@H]1OC(=O)C(F)(F)F,-64% [100 µM] (active)
11,COc1ccc2c(c1)C(C)Cc1c(ncnc1-n1cnc3ccccc31)N2C (stereo not given),16.1% (inactive)
12,CC[C@]12C=CCN3CC[C@@]4(c5ccc(OC)cc5N(C)[C@H]4[C@@](O)(C(=O)OC)[C@@H]1OC(=O)CCC(=O)N[C@H](Cc1c[nH]c4ccccc14)C(=O)OC)[C@@H]32,-24.1% [100 µM] (active)
13,CCCCCCCCN(CCCCCCCC)CC(O)c1ccc(Cl)c(C)c1Cl (stereo not given),80.1% (inactive)
14,CCN1CCN(CC(=O)Nc2nc3ccc(NCc4ccc(Cl)cc4)cc3s2)CC1,0.991% (active)
15,O=C(N/N=C\c1cc(Cl)ccc1O)N/N=C/c1cc(Cl)ccc1O,32.5% (inactive)
16,O=C(Nc1ccccc1)Nc1ccc(C(=O)/C=C/c2ccc(N3CCCC3)cc2)cc1,56.8% (inactive)
17,C#CCNC(=O)CC[C@@H](C)[C@H]1CC[C@H]2[C@@H]3CC[C@@H]4CC(=O)CC[C@]4(C)[C@H]3CC[C@]12C,1.91% [100 µM] (active)
18,Cc1ccc(-c2cn(C/C=C3\C=CN(S(=O)(=O)c4ccccc4)CC3)nn2)cc1,95.6% (inactive)
19,Cc1nc(Cl)c2c(n1)N(C)c1ccc(Cl)cc1C(C)C2 (stereo not given),90.5% (inactive)
20,O=C(Nc1ccc(Oc2ccc(F)cc2)c(Cl)c1)c1cccnn1,77.6% (inactive)
